From article PMC7862700, “An all-to-all approach to the identification of sequence-specific readers for epigenetic DNA modifications on cytosine” come the findings set out here.

Common to all, as to test: DAPPL (digital affinity profiling via proximity ligation, sequencing); 10 mM Tris-HCl pH 7.5, 50 mM NaCl, 1 mM DTT, 4% glycerol, room temperature, 30 min; GST-TFs on glutathione beads, 16-mer random dsDNA library, 0.1% formaldehyde crosslink after washing; high values mean tight binding
One assay concerns the target T1, FLI1 (Homo sapiens, UniProt Q01543 1-452).
T1 sequence: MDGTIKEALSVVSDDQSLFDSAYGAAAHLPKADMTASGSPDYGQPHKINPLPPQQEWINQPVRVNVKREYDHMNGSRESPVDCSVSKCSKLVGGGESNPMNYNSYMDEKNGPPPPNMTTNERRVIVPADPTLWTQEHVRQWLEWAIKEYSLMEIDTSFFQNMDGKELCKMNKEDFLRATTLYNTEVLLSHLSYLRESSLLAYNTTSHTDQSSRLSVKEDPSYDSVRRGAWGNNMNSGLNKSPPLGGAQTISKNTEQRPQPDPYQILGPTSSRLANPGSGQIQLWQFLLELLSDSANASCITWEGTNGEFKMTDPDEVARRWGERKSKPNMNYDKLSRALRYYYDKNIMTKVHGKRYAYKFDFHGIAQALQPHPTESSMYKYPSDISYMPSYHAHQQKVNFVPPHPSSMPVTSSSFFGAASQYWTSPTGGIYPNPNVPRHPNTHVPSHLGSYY
To be noted: protein: recombinant; tags: N-terminal GST; dsDNA, one strand shown. In short, it runs like this: (§1)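 The binding signal reported is, for every hexamer, its read frequency for a factor over its read frequency for the tag-only sample. Reads came from pools of yeast-expressed, GST-fused human transcription factors on glutathione beads, barcoded with DNA and mixed with that sample, which were incubated with 200 nmole of a random double-stranded 16-mer DNA library in Tris/NaCl/DTT/glycerol buffer at room temperature for 30 min. After washing, the pools were crosslinked with 0.1% formaldehyde, proximity-ligated with BsaI/T4 ligase for 1 h at 37 °C, PCR-amplified and sequenced on an Illumina NextSeq500.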

The next assay addresses T2, ELK1 (Homo sapiens, UniProt P19419 1-428).
T2 sequence: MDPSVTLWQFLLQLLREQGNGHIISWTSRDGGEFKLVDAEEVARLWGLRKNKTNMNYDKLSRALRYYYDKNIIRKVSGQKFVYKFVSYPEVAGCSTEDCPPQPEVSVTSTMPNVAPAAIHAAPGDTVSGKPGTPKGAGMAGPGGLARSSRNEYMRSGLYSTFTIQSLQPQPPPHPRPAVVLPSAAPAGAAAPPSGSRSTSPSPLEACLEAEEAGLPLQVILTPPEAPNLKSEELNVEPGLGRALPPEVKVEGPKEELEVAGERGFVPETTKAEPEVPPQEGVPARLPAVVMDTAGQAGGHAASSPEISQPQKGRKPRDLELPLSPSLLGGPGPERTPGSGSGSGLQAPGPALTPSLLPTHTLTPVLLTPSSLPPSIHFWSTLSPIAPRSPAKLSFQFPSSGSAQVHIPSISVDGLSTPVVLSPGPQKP
Particulars: protein: recombinant; tags: N-terminal GST; dsDNA, one strand shown. The method, boiled down:
as §1

The next assay deals with T3, GABPA (Homo sapiens, UniProt Q06546 1-454).
T3 sequence: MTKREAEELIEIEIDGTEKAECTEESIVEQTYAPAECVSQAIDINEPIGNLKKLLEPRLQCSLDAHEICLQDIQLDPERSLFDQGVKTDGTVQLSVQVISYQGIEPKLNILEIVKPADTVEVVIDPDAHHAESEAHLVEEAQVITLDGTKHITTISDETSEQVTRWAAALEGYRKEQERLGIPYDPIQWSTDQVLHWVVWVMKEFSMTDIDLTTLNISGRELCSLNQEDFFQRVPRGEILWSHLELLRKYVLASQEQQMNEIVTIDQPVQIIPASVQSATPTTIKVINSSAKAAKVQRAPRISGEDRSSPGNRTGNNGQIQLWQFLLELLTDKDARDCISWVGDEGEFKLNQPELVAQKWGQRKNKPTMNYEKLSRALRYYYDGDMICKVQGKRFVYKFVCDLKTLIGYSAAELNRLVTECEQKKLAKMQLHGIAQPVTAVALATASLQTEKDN
To be noted: protein: recombinant; tags: N-terminal GST; dsDNA, one strand shown. The method, boiled down: as §1

In another assay the target is T4, ERG (Homo sapiens, UniProt P11308 1-479).
T4 sequence: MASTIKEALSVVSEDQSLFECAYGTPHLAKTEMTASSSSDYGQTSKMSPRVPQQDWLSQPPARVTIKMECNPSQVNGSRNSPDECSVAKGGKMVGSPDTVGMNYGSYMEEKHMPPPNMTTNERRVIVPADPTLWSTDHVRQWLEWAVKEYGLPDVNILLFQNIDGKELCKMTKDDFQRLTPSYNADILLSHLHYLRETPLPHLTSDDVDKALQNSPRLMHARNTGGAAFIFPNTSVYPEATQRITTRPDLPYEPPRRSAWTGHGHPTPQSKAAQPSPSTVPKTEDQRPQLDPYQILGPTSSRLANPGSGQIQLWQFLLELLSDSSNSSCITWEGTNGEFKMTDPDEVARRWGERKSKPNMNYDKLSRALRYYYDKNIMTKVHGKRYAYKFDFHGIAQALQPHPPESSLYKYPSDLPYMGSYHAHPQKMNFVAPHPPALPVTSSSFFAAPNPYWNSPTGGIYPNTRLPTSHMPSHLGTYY
Particulars: protein: recombinant; tags: N-terminal GST; dsDNA, one strand shown. The method, boiled down: as §1

For a further assay, the target named is ELF1 (Homo sapiens, UniProt P32519 1-619). Particulars: protein: recombinant; tags: N-terminal GST; dsDNA, one strand shown. The method, boiled down: as §1
Sequence of ELF1 (P32519 whole entry): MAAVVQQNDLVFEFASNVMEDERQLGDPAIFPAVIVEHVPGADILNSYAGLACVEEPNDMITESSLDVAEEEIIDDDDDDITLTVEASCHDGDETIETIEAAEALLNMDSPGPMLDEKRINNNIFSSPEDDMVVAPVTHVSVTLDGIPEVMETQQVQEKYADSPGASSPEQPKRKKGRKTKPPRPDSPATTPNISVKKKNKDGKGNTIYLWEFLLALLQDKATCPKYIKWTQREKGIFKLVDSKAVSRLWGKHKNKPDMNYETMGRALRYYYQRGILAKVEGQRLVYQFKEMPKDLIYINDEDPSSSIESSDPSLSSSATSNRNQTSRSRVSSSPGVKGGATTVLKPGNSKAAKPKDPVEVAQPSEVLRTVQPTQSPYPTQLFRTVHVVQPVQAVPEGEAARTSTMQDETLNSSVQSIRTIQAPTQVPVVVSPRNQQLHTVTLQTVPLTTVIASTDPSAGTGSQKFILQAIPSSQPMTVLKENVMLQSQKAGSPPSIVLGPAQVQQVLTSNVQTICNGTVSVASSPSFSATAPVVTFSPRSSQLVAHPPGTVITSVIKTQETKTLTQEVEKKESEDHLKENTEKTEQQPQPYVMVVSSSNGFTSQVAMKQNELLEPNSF
The target in the next assay is T5, EHF (Homo sapiens, UniProt Q9NZC4 1-300).
T5 sequence: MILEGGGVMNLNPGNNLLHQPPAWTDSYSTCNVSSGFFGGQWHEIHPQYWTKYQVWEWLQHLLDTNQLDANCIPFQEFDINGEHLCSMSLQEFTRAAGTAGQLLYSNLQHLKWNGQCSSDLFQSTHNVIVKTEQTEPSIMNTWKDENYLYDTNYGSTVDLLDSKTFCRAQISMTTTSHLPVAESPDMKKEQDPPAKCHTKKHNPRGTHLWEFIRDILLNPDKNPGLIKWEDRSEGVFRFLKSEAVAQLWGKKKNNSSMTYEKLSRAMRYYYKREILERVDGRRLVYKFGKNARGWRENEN
To be noted: protein: recombinant; tags: N-terminal GST; dsDNA, one strand shown. The method, boiled down: as §1

The target in another assay is SPI1 (Homo sapiens, UniProt P17947 1-270). To be noted: protein: recombinant; tags: N-terminal GST; dsDNA, one strand shown. The method, boiled down:
as §1

Another assay addresses SPIB (Homo sapiens, UniProt Q01892 1-262). To be noted: protein: recombinant; tags: N-terminal GST; dsDNA, one strand shown. The method, boiled down:
as §1

A further assay concerns the target T6, ELK3 (Homo sapiens, UniProt P41970 1-407).
T6 sequence: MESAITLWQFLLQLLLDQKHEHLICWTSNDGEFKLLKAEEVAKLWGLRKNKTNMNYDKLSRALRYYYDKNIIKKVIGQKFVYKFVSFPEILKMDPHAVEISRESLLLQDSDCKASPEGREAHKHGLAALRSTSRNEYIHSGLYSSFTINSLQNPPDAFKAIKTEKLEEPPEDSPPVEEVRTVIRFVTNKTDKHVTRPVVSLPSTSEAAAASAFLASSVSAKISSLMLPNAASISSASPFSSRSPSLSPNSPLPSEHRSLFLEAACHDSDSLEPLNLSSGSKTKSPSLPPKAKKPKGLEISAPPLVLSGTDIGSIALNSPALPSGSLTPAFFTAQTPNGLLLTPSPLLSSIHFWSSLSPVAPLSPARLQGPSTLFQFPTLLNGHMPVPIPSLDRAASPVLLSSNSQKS
Particulars: protein: recombinant; tags: N-terminal GST; dsDNA, one strand shown. In short, it runs like this: as §1

In another assay the target is T7, FEV (Homo sapiens, UniProt Q99581 1-238).
T7 sequence: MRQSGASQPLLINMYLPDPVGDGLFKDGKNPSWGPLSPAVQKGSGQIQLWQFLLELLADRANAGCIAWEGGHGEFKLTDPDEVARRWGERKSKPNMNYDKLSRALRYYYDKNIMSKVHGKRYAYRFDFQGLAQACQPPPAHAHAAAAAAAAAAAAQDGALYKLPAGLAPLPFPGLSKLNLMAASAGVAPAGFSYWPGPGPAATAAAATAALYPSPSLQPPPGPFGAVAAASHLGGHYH
Particulars: protein: recombinant; tags: N-terminal GST; dsDNA, one strand shown. In short, it runs like this:
as §1

The target in a further assay is ETV5 (Homo sapiens, UniProt P41161 1-510). Particulars: protein: recombinant; tags: N-terminal GST; dsDNA, one strand shown. In short, it runs like this:
as §1

For the next assay, the target named is HSF1 (Homo sapiens, UniProt Q00613 1-529). To be noted: protein: recombinant; tags: N-terminal GST; chain copies: 3; dsDNA, one strand shown. The method, boiled down:
as §1

For a further assay, the target named is T8, SPIC (Homo sapiens, UniProt Q8N5J4 1-248).
T8 sequence: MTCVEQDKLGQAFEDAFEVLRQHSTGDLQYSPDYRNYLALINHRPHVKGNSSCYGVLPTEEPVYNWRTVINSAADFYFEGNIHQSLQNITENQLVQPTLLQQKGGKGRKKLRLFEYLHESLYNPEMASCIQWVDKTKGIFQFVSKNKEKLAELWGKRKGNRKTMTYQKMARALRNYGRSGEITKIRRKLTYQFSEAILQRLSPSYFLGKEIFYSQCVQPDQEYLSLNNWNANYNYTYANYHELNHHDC
Particulars: protein: recombinant; tags: N-terminal GST; dsDNA, one strand shown. The method, boiled down:
as §1

A further assay addresses ELF4 (Homo sapiens, UniProt Q99607 1-663). Particulars: protein: recombinant; tags: N-terminal GST; dsDNA, one strand shown. In short, it runs like this: as §1
The target of another assay is T9, ELK4 (Homo sapiens, UniProt P28324-2 1-405).
T9 sequence: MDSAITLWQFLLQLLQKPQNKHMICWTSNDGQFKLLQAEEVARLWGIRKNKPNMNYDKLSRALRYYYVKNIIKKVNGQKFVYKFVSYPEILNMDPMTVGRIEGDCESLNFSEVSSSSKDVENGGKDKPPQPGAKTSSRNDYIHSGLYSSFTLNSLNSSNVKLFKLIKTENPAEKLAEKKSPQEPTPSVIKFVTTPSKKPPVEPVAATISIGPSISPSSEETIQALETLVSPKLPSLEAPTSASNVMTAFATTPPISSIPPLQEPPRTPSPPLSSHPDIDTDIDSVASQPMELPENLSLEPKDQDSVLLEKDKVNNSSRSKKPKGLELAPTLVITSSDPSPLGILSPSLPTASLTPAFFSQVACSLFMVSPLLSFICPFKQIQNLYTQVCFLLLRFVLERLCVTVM
Particulars: protein: recombinant; tags: N-terminal GST; dsDNA, one strand shown. The method, boiled down:
as §1

The target of another assay is T10, ETV2 (Homo sapiens, UniProt O00321 1-342).
T10 sequence: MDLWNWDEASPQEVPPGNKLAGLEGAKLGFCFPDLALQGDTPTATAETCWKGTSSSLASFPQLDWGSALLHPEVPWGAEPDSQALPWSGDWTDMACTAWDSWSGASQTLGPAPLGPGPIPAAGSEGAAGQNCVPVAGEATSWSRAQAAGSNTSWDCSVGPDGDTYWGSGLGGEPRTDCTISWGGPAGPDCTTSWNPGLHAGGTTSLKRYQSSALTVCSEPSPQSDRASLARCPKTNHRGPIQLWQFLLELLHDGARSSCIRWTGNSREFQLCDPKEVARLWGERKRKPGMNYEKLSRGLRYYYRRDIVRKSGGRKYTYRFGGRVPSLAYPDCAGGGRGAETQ
To be noted: protein: recombinant; tags: N-terminal GST; dsDNA, one strand shown. The method, boiled down:
as §1

The target in the next assay is T11, ELF3 (Homo sapiens, UniProt P78545 1-371).
T11 sequence: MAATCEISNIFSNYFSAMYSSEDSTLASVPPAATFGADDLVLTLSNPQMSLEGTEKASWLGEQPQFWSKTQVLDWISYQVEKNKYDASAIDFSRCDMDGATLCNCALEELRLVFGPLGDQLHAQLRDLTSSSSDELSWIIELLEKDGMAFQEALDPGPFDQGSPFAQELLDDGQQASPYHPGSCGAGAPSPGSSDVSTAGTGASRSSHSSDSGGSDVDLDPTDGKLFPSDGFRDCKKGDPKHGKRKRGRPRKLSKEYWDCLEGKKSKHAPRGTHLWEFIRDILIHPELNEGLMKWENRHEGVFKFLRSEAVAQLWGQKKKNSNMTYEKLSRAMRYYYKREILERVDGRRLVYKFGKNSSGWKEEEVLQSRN
To be noted: protein: recombinant; tags: N-terminal GST; dsDNA, one strand shown. The method, boiled down: as §1

The target in a further assay is CRX (Homo sapiens, UniProt O43186 1-299). Particulars: protein: recombinant; tags: N-terminal GST; dsDNA, one strand shown. In short, it runs like this:
as §1

A further assay has as its target ETV1 (Homo sapiens, UniProt P50549 1-477). Particulars: protein: recombinant; tags: N-terminal GST; dsDNA, one strand shown. The method, boiled down:
as §1

Sequence of SPIB (Q01892 whole entry): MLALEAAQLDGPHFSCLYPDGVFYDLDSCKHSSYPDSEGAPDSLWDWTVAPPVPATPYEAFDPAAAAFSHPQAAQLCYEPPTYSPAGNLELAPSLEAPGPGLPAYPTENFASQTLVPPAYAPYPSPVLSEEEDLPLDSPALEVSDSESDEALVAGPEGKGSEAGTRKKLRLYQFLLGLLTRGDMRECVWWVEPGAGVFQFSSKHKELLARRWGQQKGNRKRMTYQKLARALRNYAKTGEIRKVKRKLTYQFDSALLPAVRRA
Sequence of ETV5 (P41161 whole entry): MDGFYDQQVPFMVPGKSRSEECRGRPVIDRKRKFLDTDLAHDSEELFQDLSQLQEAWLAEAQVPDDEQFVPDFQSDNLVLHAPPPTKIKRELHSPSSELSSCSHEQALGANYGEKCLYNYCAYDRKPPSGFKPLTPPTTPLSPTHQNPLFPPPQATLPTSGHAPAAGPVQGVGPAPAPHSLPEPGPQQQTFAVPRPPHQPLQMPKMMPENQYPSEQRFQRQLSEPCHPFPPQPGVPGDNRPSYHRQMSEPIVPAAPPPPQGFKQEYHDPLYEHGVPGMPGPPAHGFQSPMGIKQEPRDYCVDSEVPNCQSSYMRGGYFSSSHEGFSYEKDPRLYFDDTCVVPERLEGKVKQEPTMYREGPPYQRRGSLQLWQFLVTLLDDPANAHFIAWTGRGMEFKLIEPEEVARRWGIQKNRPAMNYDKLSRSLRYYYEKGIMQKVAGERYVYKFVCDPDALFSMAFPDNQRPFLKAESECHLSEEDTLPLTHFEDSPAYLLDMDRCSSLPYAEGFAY
Sequence of CRX (O43186 whole entry): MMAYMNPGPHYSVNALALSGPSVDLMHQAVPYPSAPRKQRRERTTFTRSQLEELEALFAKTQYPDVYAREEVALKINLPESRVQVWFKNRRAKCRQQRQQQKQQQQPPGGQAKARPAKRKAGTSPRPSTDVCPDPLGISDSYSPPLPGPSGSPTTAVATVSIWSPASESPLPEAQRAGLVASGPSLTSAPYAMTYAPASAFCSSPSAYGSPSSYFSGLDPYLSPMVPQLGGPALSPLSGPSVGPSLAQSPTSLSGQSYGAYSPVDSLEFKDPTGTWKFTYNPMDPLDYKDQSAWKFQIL
Sequence of ELF4 (Q99607 whole entry): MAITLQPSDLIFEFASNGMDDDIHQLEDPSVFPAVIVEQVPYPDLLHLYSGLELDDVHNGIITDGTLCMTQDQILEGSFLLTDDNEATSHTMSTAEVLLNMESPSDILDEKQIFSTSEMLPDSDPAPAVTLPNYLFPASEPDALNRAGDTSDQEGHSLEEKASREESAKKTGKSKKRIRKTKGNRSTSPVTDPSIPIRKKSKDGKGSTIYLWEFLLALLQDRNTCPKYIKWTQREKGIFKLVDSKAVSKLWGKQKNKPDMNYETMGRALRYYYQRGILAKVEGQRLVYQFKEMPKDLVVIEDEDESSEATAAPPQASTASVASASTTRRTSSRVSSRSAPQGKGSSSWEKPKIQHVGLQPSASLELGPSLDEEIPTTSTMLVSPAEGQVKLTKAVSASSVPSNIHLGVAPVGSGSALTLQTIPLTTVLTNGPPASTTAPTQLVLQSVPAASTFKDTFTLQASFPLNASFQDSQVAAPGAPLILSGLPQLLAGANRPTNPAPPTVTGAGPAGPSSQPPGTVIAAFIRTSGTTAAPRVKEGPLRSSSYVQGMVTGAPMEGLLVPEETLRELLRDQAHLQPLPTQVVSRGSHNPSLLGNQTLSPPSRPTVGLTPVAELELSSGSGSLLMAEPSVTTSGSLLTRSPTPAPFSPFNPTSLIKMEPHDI
Sequence of ETV1 (P50549 whole entry): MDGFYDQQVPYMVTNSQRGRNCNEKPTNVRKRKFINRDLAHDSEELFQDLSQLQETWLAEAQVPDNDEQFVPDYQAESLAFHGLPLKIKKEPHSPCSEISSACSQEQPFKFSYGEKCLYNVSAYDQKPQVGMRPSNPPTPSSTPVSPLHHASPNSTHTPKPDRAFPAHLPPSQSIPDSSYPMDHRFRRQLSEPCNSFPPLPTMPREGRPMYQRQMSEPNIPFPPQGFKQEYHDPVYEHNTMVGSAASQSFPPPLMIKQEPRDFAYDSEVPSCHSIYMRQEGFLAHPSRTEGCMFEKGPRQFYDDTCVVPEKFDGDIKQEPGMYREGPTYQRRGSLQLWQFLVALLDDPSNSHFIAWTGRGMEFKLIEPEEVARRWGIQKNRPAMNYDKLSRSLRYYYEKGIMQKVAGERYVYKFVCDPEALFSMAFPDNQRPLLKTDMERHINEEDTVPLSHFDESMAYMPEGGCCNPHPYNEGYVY
Sequence of HSF1 (Q00613 whole entry): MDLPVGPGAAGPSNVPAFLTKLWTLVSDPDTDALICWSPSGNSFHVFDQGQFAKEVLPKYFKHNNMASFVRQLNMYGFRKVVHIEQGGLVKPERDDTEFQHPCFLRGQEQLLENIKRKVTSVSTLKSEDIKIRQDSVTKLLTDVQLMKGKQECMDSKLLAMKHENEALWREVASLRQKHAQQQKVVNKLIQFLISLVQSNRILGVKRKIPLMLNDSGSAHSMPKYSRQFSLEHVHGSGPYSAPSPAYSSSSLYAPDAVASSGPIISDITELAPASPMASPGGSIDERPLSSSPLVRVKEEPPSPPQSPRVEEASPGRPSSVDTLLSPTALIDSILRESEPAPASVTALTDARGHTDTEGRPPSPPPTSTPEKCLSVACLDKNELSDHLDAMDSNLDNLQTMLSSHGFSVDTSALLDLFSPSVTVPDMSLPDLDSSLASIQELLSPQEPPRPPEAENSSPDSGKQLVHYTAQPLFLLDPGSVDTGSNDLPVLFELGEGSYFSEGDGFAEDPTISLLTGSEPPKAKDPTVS

As for TATAAC, the binding signal in the assay with FLI1 is 1.22 fold enrichment (6-mer frequency, TF over GST control); with ELK1 it was 1.21 fold enrichment (6-mer frequency, TF over GST control); with GABPA, 1.2 fold enrichment (6-mer frequency, TF over GST control); in the assay with ERG, 1.28 fold enrichment (6-mer frequency, TF over GST control); with ELF1, 1.29 fold enrichment (6-mer frequency, TF over GST control); in the assay with EHF, 1.15 fold enrichment (6-mer frequency, TF over GST control). Moreover, the binding signal in the assay with SPI1 was 1.12 fold enrichment (6-mer frequency, TF over GST control); with SPIB it was 1.39 fold enrichment (6-mer frequency, TF over GST control); in the assay with ELK3 it was 1.18 fold enrichment (6-mer frequency, TF over GST control); in the assay with FEV, 1.26 fold enrichment (6-mer frequency, TF over GST control); with ETV5 it was 1.2 fold enrichment (6-mer frequency, TF over GST control); with HSF1 it was 1.15 fold enrichment (6-mer frequency, TF over GST control). In addition, the binding signal with SPIC is 1.2 fold enrichment (6-mer frequency, TF over GST control); with ELF4, 1.2 fold enrichment (6-mer frequency, TF over GST control); with ELK4, 1.17 fold enrichment (6-mer frequency, TF over GST control); with ETV2, 1.1 fold enrichment (6-mer frequency, TF over GST control); in the assay with ELF3, 1.25 fold enrichment (6-mer frequency, TF over GST control); with CRX, 1.43 fold enrichment (6-mer frequency, TF over GST control). In addition, the binding signal with ETV1 is 1.25 fold enrichment (6-mer frequency, TF over GST control).
